This passage reports binding signal results from paper PMC7862700, “An all-to-all approach to the identification of sequence-specific readers for epigenetic DNA modifications on cytosine”.

Holding throughout (experiment): DAPPL (digital affinity profiling via proximity ligation, sequencing); 10 mM Tris-HCl pH 7.5, 50 mM NaCl, 1 mM DTT, 4% glycerol, room temperature, 30 min; GST-TFs on glutathione beads, 16-mer random dsDNA library, 0.1% formaldehyde crosslink after washing; high values mean tight binding
In one assay the target is T1, FLI1 (Homo sapiens, UniProt Q01543 1-452).
T1 sequence: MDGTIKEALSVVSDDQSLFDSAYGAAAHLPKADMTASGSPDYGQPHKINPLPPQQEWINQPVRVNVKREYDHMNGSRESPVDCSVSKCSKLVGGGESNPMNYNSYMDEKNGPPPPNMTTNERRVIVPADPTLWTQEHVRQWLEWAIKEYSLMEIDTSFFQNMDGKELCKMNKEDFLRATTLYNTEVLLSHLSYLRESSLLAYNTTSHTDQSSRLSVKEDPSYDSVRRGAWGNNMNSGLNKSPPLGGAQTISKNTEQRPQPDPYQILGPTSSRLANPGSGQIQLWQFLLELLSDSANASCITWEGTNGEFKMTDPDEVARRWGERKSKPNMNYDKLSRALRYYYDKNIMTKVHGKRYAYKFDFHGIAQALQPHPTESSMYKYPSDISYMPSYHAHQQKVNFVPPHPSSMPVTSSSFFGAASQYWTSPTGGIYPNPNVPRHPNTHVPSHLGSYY
The conditions noted are these: protein: recombinant; tags: N-terminal GST; dsDNA, one strand shown. The procedure, abridged:
(§1)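 Pools were built from human transcription factors expressed in yeast as GST fusions, captured on glutathione beads and DNA-barcoded, along with a tag-only sample. Incubation with 200 nmole of a 16-mer random double-stranded DNA library lasted 30 min at room temperature in Tris/NaCl/DTT/glycerol buffer, and was followed by washing, 0.1% formaldehyde crosslinking, proximity ligation, PCR amplification and Illumina NextSeq500 sequencing. Binding signal is the quotient of each hexamer's read frequency for a factor and its frequency for the tag-only sample.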

The target of the next assay is T2, ELK1 (Homo sapiens, UniProt P19419 1-428).
T2 sequence: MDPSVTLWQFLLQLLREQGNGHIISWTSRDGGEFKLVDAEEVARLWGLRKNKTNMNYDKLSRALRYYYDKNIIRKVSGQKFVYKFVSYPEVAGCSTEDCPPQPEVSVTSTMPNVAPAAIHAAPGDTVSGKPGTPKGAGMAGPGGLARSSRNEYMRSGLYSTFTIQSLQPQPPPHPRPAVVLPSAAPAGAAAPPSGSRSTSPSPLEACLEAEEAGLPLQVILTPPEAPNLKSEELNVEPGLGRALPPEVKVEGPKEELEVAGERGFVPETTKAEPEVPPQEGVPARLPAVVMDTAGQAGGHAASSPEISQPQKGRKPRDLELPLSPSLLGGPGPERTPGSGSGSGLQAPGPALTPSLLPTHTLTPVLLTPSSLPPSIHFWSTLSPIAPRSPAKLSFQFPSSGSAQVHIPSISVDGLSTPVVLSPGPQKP
The conditions noted are these: protein: recombinant; tags: N-terminal GST; dsDNA, one strand shown. Summed up:
as §1

The target in a further assay is T3, GABPA (Homo sapiens, UniProt Q06546 1-454).
T3 sequence: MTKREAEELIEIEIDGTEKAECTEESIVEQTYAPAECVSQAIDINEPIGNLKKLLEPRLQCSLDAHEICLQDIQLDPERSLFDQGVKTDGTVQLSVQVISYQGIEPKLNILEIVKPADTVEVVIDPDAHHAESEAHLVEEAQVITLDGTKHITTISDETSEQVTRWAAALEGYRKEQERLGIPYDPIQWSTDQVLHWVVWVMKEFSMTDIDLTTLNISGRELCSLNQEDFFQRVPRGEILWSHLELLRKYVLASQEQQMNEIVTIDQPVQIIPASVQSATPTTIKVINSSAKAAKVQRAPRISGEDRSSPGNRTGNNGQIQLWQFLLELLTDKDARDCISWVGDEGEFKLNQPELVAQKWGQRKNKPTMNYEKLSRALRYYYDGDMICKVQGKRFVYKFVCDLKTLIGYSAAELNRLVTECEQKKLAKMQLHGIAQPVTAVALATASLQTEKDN
Particulars: protein: recombinant; tags: N-terminal GST; dsDNA, one strand shown. The procedure, abridged: as §1

In a further assay the target is T4, ERG (Homo sapiens, UniProt P11308 1-479).
T4 sequence: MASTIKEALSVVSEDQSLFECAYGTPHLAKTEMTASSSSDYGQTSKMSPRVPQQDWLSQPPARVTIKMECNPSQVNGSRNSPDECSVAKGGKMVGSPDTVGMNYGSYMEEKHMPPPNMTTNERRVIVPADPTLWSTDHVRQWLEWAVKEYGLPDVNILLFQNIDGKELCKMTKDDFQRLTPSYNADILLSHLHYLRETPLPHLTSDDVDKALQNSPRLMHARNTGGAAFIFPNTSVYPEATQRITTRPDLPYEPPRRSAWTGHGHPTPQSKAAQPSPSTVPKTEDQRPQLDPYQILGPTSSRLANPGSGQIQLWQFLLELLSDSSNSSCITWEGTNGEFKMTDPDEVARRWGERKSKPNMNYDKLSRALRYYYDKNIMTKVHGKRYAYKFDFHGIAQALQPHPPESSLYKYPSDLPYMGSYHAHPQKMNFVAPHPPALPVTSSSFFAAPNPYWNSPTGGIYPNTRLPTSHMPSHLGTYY
Particulars: protein: recombinant; tags: N-terminal GST; dsDNA, one strand shown. Summed up:
as §1

The target of another assay is ELF1 (Homo sapiens, UniProt P32519 1-619). The conditions noted are these: protein: recombinant; tags: N-terminal GST; dsDNA, one strand shown. Summed up: as §1
Sequence of ELF1 (P32519 whole entry): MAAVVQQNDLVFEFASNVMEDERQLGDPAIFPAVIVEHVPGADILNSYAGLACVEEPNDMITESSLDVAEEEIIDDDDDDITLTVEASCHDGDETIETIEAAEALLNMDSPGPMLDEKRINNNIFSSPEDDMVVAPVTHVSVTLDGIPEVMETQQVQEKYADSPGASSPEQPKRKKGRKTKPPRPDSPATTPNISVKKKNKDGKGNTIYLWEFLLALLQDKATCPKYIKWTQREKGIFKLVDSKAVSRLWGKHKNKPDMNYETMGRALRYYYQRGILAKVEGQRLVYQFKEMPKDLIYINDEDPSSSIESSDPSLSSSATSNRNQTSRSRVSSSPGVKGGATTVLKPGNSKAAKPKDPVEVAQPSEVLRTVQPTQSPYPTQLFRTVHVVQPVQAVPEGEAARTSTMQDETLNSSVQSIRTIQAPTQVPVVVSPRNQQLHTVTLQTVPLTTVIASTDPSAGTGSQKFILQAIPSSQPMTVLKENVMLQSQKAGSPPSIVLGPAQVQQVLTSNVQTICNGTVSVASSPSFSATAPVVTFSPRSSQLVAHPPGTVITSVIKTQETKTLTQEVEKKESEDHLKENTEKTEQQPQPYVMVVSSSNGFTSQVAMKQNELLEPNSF
The target of a further assay is T5, EHF (Homo sapiens, UniProt Q9NZC4 1-300).
T5 sequence: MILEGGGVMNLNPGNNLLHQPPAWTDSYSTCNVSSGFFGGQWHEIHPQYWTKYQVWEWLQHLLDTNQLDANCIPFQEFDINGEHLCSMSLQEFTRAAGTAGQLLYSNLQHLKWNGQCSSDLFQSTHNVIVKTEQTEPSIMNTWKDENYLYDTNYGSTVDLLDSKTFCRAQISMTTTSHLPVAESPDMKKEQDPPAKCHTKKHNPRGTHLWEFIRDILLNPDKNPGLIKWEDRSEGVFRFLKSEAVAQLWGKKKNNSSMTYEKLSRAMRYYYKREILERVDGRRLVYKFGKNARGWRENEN
Particulars: protein: recombinant; tags: N-terminal GST; dsDNA, one strand shown. Summed up: as §1

The target in the next assay is SPI1 (Homo sapiens, UniProt P17947 1-270). The conditions noted are these: protein: recombinant; tags: N-terminal GST; dsDNA, one strand shown. Summed up: as §1
For the next assay, the target named is SPIB (Homo sapiens, UniProt Q01892 1-262). Particulars: protein: recombinant; tags: N-terminal GST; dsDNA, one strand shown. The procedure, abridged:
as §1

The target in the next assay is T6, ELK3 (Homo sapiens, UniProt P41970 1-407).
T6 sequence: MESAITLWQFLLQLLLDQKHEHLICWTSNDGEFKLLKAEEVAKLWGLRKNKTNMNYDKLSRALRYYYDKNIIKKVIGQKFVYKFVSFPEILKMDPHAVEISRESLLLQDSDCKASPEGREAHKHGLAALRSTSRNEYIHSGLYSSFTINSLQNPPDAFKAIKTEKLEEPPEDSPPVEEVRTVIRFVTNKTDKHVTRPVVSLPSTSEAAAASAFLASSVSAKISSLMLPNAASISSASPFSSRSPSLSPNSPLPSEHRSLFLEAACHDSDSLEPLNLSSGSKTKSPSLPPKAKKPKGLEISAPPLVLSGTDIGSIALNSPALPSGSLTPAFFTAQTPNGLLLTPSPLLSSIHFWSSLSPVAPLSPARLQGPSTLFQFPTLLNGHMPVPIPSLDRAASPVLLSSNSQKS
The conditions noted are these: protein: recombinant; tags: N-terminal GST; dsDNA, one strand shown. Summed up:
as §1

The next assay deals with T7, FEV (Homo sapiens, UniProt Q99581 1-238).
T7 sequence: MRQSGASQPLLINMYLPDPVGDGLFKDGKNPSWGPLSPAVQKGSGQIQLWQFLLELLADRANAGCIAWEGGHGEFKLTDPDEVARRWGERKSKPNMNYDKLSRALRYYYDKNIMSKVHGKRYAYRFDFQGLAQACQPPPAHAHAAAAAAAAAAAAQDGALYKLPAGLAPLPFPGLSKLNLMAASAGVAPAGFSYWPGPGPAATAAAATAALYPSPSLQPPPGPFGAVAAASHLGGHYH
The conditions noted are these: protein: recombinant; tags: N-terminal GST; dsDNA, one strand shown. The procedure, abridged:
as §1

The next assay addresses ETV5 (Homo sapiens, UniProt P41161 1-510). The conditions noted are these: protein: recombinant; tags: N-terminal GST; dsDNA, one strand shown. Summed up: as §1
For a further assay, the target named is HSF1 (Homo sapiens, UniProt Q00613 1-529). Particulars: protein: recombinant; tags: N-terminal GST; chain copies: 3; dsDNA, one strand shown. Summed up: as §1
Sequence of HSF1 (Q00613 whole entry): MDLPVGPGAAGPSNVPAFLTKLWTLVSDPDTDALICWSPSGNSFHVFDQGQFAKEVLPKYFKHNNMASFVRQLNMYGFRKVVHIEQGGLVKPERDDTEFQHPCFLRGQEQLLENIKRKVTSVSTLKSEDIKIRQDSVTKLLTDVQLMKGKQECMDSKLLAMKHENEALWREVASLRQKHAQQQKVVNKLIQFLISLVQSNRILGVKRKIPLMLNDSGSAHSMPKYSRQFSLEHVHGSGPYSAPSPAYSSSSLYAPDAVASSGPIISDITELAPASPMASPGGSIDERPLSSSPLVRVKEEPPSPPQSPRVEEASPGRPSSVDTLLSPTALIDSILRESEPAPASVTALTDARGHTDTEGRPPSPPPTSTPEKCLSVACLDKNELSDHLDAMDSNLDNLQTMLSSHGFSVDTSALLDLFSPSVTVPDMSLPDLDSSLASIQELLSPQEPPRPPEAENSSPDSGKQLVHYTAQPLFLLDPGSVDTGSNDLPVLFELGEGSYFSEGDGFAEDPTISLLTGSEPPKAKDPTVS
The target of another assay is T8, SPIC (Homo sapiens, UniProt Q8N5J4 1-248).
T8 sequence: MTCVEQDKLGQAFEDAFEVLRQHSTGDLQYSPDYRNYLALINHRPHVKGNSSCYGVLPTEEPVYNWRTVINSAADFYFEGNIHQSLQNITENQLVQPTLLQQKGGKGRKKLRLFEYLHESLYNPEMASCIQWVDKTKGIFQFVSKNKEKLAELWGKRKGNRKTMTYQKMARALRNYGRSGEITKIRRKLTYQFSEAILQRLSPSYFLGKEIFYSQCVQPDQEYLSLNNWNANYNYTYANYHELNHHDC
The conditions noted are these: protein: recombinant; tags: N-terminal GST; dsDNA, one strand shown. Summed up: as §1

In the next assay the target is ELF4 (Homo sapiens, UniProt Q99607 1-663). The conditions noted are these: protein: recombinant; tags: N-terminal GST; dsDNA, one strand shown. The procedure, abridged:
as §1

The target of a further assay is T9, ELK4 (Homo sapiens, UniProt P28324-2 1-405).
T9 sequence: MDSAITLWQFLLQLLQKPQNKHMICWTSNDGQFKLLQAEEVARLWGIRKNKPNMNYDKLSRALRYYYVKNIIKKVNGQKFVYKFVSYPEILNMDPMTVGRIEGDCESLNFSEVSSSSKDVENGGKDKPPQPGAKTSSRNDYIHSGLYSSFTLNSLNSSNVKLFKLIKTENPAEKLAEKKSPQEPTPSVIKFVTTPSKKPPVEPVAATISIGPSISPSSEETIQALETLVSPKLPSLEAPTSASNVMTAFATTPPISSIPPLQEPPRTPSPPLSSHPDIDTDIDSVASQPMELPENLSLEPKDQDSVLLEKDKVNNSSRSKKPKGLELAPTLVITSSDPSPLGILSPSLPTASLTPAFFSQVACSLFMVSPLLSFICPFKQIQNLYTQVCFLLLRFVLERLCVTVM
The conditions noted are these: protein: recombinant; tags: N-terminal GST; dsDNA, one strand shown. Summed up:
as §1

For the next assay, the target named is T10, ETV2 (Homo sapiens, UniProt O00321 1-342).
T10 sequence: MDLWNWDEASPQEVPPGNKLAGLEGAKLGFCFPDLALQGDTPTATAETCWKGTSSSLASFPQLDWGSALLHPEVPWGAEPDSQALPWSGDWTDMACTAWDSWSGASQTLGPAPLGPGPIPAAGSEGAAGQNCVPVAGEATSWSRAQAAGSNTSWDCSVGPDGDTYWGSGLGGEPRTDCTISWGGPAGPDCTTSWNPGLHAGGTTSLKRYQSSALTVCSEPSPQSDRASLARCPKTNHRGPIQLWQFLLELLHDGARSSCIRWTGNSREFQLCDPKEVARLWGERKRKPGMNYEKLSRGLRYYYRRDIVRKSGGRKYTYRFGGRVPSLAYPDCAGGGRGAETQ
Particulars: protein: recombinant; tags: N-terminal GST; dsDNA, one strand shown. Summed up: as §1

For a further assay, the target named is T11, ELF3 (Homo sapiens, UniProt P78545 1-371).
T11 sequence: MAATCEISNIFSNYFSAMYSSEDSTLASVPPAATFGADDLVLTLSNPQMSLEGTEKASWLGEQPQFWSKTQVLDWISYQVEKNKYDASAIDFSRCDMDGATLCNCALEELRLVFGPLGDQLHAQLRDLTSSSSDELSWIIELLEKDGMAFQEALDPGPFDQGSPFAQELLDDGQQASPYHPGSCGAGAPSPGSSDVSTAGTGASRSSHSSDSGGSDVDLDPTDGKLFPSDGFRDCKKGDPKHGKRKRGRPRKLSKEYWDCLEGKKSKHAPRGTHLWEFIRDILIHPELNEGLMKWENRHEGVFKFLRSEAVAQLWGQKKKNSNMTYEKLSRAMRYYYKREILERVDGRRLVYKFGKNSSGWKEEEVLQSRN
Particulars: protein: recombinant; tags: N-terminal GST; dsDNA, one strand shown. Summed up:
as §1

For another assay, the target named is CRX (Homo sapiens, UniProt O43186 1-299). The conditions noted are these: protein: recombinant; tags: N-terminal GST; dsDNA, one strand shown. Summed up:
as §1

A further assay addresses ETV1 (Homo sapiens, UniProt P50549 1-477). The conditions noted are these: protein: recombinant; tags: N-terminal GST; dsDNA, one strand shown. Summed up: as §1

Sequence of CRX (O43186 whole entry): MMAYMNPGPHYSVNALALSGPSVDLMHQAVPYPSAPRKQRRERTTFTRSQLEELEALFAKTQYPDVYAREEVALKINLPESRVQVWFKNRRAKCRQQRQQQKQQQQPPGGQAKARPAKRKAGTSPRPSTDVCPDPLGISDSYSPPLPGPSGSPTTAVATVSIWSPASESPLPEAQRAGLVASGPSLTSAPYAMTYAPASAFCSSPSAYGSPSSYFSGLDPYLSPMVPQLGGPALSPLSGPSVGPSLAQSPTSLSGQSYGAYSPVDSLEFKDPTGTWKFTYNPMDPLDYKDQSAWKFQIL
Sequence of ELF4 (Q99607 whole entry): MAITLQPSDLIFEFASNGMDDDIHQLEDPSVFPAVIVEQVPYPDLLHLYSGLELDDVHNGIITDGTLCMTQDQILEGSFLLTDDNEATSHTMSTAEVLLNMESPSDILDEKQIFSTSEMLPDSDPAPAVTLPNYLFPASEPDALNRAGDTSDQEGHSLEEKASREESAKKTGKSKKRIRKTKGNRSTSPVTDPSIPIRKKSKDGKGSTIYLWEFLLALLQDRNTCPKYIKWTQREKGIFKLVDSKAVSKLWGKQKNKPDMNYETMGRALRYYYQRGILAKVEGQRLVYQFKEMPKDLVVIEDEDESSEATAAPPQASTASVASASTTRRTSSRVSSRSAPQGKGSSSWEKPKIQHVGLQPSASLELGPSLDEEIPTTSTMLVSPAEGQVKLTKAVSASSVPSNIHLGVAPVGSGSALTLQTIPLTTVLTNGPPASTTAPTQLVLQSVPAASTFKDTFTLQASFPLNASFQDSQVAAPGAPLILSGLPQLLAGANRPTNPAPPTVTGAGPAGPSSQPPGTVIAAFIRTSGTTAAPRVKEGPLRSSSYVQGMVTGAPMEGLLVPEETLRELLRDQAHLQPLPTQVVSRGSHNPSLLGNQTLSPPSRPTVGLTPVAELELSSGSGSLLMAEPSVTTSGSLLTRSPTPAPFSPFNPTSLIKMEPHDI
Sequence of SPIB (Q01892 whole entry): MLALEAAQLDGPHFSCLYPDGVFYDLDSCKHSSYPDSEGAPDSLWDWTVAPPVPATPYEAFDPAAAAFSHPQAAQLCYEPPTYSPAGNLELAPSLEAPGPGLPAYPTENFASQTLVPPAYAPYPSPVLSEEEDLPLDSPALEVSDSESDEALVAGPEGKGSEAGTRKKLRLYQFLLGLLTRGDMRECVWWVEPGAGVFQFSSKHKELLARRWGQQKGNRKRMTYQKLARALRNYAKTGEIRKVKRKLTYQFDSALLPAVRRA
Sequence of ETV5 (P41161 whole entry): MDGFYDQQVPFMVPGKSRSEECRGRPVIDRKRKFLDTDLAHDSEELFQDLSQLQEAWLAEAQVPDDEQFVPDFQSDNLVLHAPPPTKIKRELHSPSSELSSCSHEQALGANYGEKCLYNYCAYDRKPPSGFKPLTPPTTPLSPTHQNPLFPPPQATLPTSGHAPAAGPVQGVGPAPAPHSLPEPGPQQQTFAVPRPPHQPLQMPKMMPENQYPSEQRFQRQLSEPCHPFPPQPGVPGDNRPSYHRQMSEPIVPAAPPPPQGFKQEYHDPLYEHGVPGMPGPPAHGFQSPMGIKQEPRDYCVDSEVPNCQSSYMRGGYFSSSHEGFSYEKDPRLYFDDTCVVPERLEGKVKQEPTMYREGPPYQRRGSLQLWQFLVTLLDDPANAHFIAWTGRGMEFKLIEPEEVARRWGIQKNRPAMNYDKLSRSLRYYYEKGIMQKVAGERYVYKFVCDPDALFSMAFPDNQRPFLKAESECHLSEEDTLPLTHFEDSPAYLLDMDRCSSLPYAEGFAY
Sequence of ETV1 (P50549 whole entry): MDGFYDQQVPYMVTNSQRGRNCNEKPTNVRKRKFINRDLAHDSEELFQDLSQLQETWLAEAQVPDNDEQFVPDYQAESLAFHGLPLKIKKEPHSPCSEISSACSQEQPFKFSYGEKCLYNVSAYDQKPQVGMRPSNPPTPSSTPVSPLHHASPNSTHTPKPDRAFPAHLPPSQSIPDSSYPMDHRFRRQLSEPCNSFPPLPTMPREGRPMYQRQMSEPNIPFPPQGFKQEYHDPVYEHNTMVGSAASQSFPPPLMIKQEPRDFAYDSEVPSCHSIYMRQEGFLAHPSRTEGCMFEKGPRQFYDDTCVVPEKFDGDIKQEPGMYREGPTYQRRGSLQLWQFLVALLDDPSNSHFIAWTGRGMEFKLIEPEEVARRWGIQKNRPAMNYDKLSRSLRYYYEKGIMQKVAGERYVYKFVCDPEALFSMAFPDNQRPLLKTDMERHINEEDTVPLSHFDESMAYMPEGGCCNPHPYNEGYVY

Regarding GCCCCT, the binding signal with FLI1 was 1.22 fold enrichment (6-mer frequency, TF over GST control); with ELK1 it was 1.2 fold enrichment (6-mer frequency, TF over GST control); with GABPA, 1.24 fold enrichment (6-mer frequency, TF over GST control); with ERG, 1.23 fold enrichment (6-mer frequency, TF over GST control); in the assay with ELF1, 1.37 fold enrichment (6-mer frequency, TF over GST control); with EHF, 1.43 fold enrichment (6-mer frequency, TF over GST control). The binding signal with SPI1 is 1.29 fold enrichment (6-mer frequency, TF over GST control); in the assay with SPIB, 1.21 fold enrichment (6-mer frequency, TF over GST control); in the assay with ELK3, 1.36 fold enrichment (6-mer frequency, TF over GST control); in the assay with FEV, 1.39 fold enrichment (6-mer frequency, TF over GST control); with ETV5, 1.39 fold enrichment (6-mer frequency, TF over GST control); with HSF1, 1.13 fold enrichment (6-mer frequency, TF over GST control). In addition, the binding signal was 1.22 fold enrichment (6-mer frequency, TF over GST control) in the assay with SPIC; 1.4 fold enrichment (6-mer frequency, TF over GST control) in the assay with ELF4; 1.37 fold enrichment (6-mer frequency, TF over GST control) with ELK4; 1.28 fold enrichment (6-mer frequency, TF over GST control) with ETV2; 1.24 fold enrichment (6-mer frequency, TF over GST control) with ELF3; 1.12 fold enrichment (6-mer frequency, TF over GST control) with CRX. Moreover, the binding signal with ETV1 was 1.34 fold enrichment (6-mer frequency, TF over GST control).
